Screens: PubChem BioAssay, National Center for Advancing Translational Sciences (NCATS)
Cycloheximide cs – counter-screen for Shiga toxin inhibitors: cycloheximide protein synthesis inhibition; cell reporter, cycloheximide protein synthesis inhibition counterscreen; max response, %; 300,000 tested, 12% active; AID 2314; in the data active means max response mostly above about 13%, no sharp cut-off; inactive means mostly below about 14%; further: read at 38.3 µM for the half of the compounds with a filed dose; 0% is about no effect
Shiga toxin inh – blocks Shiga toxin action in Vero cells; Vero cells, Shiga toxin protein synthesis inhibition reporter; inhibition, % at 38.7 µM; 290,000 tested, 9.2% active; AID 2315; in the data active means inhibition mostly above about 28%, no sharp cut-off; inactive means mostly below about 43%; further: 0% is about no effect
LmPK inh – blocks Leishmania mexicana pyruvate kinase activity. AID 1721. 290,000 tested, 0.37% active. purified LmPK, Kinase-Glo ATP luminescence, 1 h. Potency, µM (titrated, usually from 57.5 µM), without a hit: at the highest dose activity change, negative = inhibition, hits mostly inhibitors; further: potency means the concentration at half of the fitted maximal effect; on the % scale 0 is the no-effect control and ±100 the full control effect
Target sequence (Q27686 whole entry, looked up): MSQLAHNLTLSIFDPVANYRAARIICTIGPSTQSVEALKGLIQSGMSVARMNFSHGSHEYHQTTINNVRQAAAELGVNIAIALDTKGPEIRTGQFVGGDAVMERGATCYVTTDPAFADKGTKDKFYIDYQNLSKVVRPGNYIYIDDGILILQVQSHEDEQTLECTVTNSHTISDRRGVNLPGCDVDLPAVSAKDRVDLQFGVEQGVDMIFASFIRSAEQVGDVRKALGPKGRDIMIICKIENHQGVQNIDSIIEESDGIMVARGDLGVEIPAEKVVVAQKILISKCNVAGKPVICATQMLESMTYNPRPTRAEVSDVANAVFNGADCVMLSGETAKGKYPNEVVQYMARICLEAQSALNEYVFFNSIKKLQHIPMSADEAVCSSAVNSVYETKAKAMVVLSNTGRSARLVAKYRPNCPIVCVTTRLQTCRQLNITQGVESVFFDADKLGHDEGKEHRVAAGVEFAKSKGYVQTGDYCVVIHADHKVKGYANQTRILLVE
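Screened at intermediate enzyme activity to detect both inhibitors and activators: LmPK at 0.1 nM, with a 0.5 nM enzyme column as activation reference. PEP 0.5 mM, ADP 0.1 mM; ATP detected by luminescence after 1 h.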
SARS PLpro yeast – SARS-CoV PLP inhibition in yeast. 330,000 tested, 0.19% active. S. cerevisiae expressing SARS-CoV PLpro, growth rescue. Potency, µM (titrated, usually from 32.9 µM), without a hit: at the highest dose activity, positive = growth rescue, actives largely listed as activators; calls by dose curve; further: potency means the concentration at half of the fitted maximal effect; 0% is about no effect; nearly all actives have a fitted effect of over 55% in size
TbPYK inhibitor – blocks Trypanosoma brucei pyruvate kinase | Potency, µM (titrated, usually from 76.8 µM), inactives show at the top dose activity, negative = inhibition, hits mostly inhibitors | TbPYK enzyme, Kinase-Glo Plus ATP luminescence, 45 min | 410,000 tested, 0.12% active | Q57TT1 | AID 624173; further: potency means the concentration at half of the fitted maximal effect; on the % scale 0 is the no-effect control and ±100 the full control effect; nearly all actives have a fitted effect of over 50% in size
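Screened from lowest to highest concentration, compounds were pinned into TbPYK/substrate mixtures, and ADP (130 uM final) was added. Plates sat at room temperature for 45 min prior to Kinase-Glo Plus detection by luminescence.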
NS1 inh – inhibitors of influenza NS1 protein function. Potency, µM (doses to about 46.1 µM), for the others: at the highest dose activity, positive = more growth. 270,000 tested, 0.4% active. AID 2326; calls by dose curve; further: potency means the concentration at half of the fitted maximal effect; actives are rising curves; nearly all actives have a fitted effect of over 50% in size
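OD600 was taken as the measure of yeast growth restored by compound in an NS1-expressing S. cerevisiae strain. Cells had been washed out of glucose medium and diluted 1:100 into galactose -URA medium, pH 6.0.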
The depositor's hits bear a star; ? = inconclusive; · = no result given. The sample as a whole holds a higher share of hits than the screen did. Unless noted, the call rests on the fitted dose curve; in most records, active means well fitted curve in the direction sought with a large enough effect; inconclusive means small, poorly fitted or top-dose-only effect, or another doubt; inactive means no such curve, though single readings can be large; an effect the other way counts as inactive or inconclusive.

SMILES	Cycloheximide cs	Shiga toxin inh	LmPK inh	SARS PLpro yeast	TbPYK inhibitor	NS1 inh
O=C(NCCc1ccccc1)c1ccccc1NC(=O)C1CCCO1 (centres undefined)	29.9*	66.9*	0.2%	-0.7%	3.0%	0.7%
CCOC(=O)CNC(=O)Cn1nc(N2CCN(c3ccccc3)CC2)ccc1=O	·	·	·	·	1.4%	·
COc1ccc(NC(=O)c2ccccc2NC(=O)C2CC=CCC2C(=O)O)cc1 (centres undefined)	41.0*	87.6*	-7.6%	·	36.0%	16.8%
CCn1nccc1NC(=O)c1csc([C@H]2C[C@H](O)[C@@H](CO)O2)n1	·	·	·	·	5.8%	·
CCOC(=O)N/N=C/c1ccc(C)o1	1.8	5.0	-5.2%	2.9%	-2.6%	8.2%
Cc1ccc(C2C(C(=O)c3cccs3)=C(O)C(=O)N2c2cccc(C)n2)cc1 (centres undefined)	17.1*	70.4*	1.4%	-2.0%	-2.4%	0.1%
Cc1cc2c(cc1C)CN(c1ccccc1)C2	48.4*	66.4*	15.8µM*	-1.4%	-13.4%	2.9%
Cc1ccc(Nc2nc(Nc3ccc(C)c(C)c3)nc(N3CCOCC3)n2)cc1C	·	·	·	·	-2.4%	·
CCOC(=O)c1ccc(N2Cc3cc(C)c(C)cc3C2)cc1O	19.3*	16.9	-5.0%	2.5%	·	3.1%
Cc1cc(Cl)ccc1OCC(=O)N(Cc1ccco1)c1c(N)n(Cc2ccccc2)c(=O)[nH]c1=O	·	·	·	·	0.0%	·
O=C(Cn1ncc2c3ccccc3n(Cc3ccccc3)c2c1=O)N1CCC2(CC1)OCCO2	29.4*	30.4	1.9%	-5.2%	·	6.5%
CC1CN(Cc2ccc(Cl)cc2Cl)CC(C)O1 (centres undefined)	23.4	46.2*	-12.1%	-0.6%	0.5%	2.4%
O=C(OCC(=O)N1CCCC1)c1cnc(Cl)c(Cl)c1	·	·	·	2.6%	2.6%	·
O=C(N/N=C\c1ccc(Oc2ccccc2)cc1)c1csnn1	46.5*	97.2*	0.7%	2.3%	-7.4%	·
CCc1nc2c(OCc3ccc(F)c(F)c3)cccn2c1N(C)C(=O)c1ccc(C)cc1	·	·	·	·	0.1%	·
O=C(NC1CCCC1)c1cc2cc(Br)ccc2o1	51.3*	92.5*	2.6%	0.2%	-0.3%	-32.4%
COc1ccc(-n2nnnc2C(c2ccnc3ccccc23)N2CCN(C/C=C/c3ccccc3)CC2)cc1 (centres undefined)	·	·	·	·	6.0%	·
O=C(N/N=C/c1ccncc1)c1ccccn1	34.5*	72.2*	-25.5%	-0.9%	-2.1%	8.3%
O=C(N/N=C/c1ccc(N2CCOCC2)cc1)C1CC1	15.3	45.2*	-0.8%	0.3%	0.9%	·
CN(C)c1ccc(/C=N/NC(=O)c2cnc3ccccc3c2)cc1	-0.1	4.1	-4.2%	-0.1%	-10.1%	-7.7%
O=C(Nc1ccc2c(c1)OCO2)c1ccc2nc([C@@H]3O[C@H](CO)[C@H](O)[C@H](O)[C@H]3O)[nH]c2c1	·	·	·	·	0.9%	·
CC(=O)NCCOc1cccc(OCCNC(C)=O)c1	1.5	-4.3	3.0%	-12.3%	-4.6%	?
O=Cc1ccc(N2Cc3ccccc3C2)cc1	18.4*	56.9*	-17.1%	-6.7%	-6.0%	-65.3%
Oc1ccc(N2Cc3ccccc3C2)cc1	19.7*	14.6	-14.2%	-0.1%	-11.2%	?
CC(C)NC(=O)c1ccccc1NC(=O)C1CCCO1 (centres undefined)	-2.5	-5.5	2.5%	-5.8%	-17.4%	5.4%
SMILES	Cycloheximide cs	Shiga toxin inh	LmPK inh	SARS PLpro yeast	TbPYK inhibitor	NS1 inh
Cc1cccc(NC(=O)Nc2nnc([C@@H]3C[C@H](O)[C@@H](CO)O3)s2)c1	·	·	·	·	-0.1%	·
CCOC(=O)c1ccc(-n2c(CCC(=O)O)ccc2-c2ccccc2)cc1O	·	·	·	·	-6.4%	·
C/C(=N/Nc1ccc(C)cc1)C1(C)N(O)C(C)(C)C(c2ccco2)=[N+]1[O-] (centres undefined)	16.8*	35.8	-29.5%	3.1%	-7.1%	·
O=C(NC1CCCC1)c1ccc(Br)o1	-2.6	-3.7	1.5%	-6.8%	5.0%	-10.0%
Cc1cccc(/C=N\NC(=O)c2csnn2)c1	74.1*	88.5*	-26.6%	11.9%	-8.7%	-17.6%
O=C(Nc1cccc([N+](=O)[O-])c1)c1ccc(-c2ccccc2)cc1	10.7	29.2	6.5%	10.4%	-10.3%	18.0%
Cc1ccc(/C=N/NC(=O)c2ccccn2)o1	41.6*	47.2*	-13.3%	2.9%	-10.0%	-5.5%
O=C(NC1CCCCC1)c1cc2cc(Br)ccc2o1	58.3*	75.7*	0.4%	-5.8%	0.7%	3.8%
O=C(CNC(=O)c1ccc(Br)o1)NCC1CCCCC1	·	·	·	0.5%	0.0%	·
COc1ccc(NC(=O)c2ccccc2NC(=O)C2CCCO2)cc1 (centres undefined)	23.6*	49.4*	0.4%	0.3%	0.8%	-2.2%
O=C(Nc1ccc(N2CCOCC2)cc1)C1CC1	10.3	44.0	-3.5%	3.6%	-1.3%	10.3%
O=C(N/N=C/c1ccc(N2CCOCC2)cc1)c1ccccn1	26.9*	51.4*	?	-3.3%	-34.8%	1.9%
Cc1cc(N2C(=O)C(O)=C(C(=O)c3cccs3)C2c2cccc(Br)c2)no1 (centres undefined)	-0.8	-8.2	1.7%	0.8%	-3.8%	1.3%
Cn1c(SCC(=O)N2CCCc3ccccc32)ncc(C(=O)Nc2ccc(Cl)cc2)c1=O	·	·	·	·	4.0%	·
CNCCCOc1cccc(OC(C)C)c1	19.0*	140.9*	-4.3%	-9.9%	-7.2%	-6.4%
COc1ccc(C(=O)Nc2nnc(S(=O)(=O)N(C)c3ccc(Cl)cc3)s2)cc1OC	·	·	·	·	-0.8%	·
CC(C)c1ccc(/C=N/NC(=O)c2ccccn2)cc1	31.5*	13.0	14.1µM*	-1.1%	-15.6%	-36.8%
CN(C)c1ccc(/C=N/NC(=O)c2ccccn2)cc1	22.8*	15.0	12.6µM*	-1.7%	?	-38.6%
CCOc1ccc(N2CC(=O)N(c3ccc(OCC)cc3)CC2=O)cc1	-2.1	-19.2	-1.5%	-0.4%	-1.5%	2.3%
O=C(CN1CCN(c2ccc(O)cc2)CC1)N1CCc2ccccc21	-3.8	-5.7	-21.5%	-4.4%	?	8.7%
CNCCCOc1cccc(Oc2ccccc2)c1	34.1*	100.2*	-3.3%	0.7%	2.7%	1.8%
O=C(NCc1cccs1)O[C@H]1C[C@H]2CC[C@@H]1C2	·	·	·	·	·	-1.4%
CN(c1ccccc1)S(=O)(=O)c1ccc(C(=O)NNC(=O)c2ccccc2F)cc1	·	·	·	-13.9%	-8.0%	·
CCOc1ccc(N2Cc3ccccc3C2)cc1	39.3*	116.0	-22.7%	-0.8%	-2.3%	-9.1%
O=C1COc2ccc(-c3cc(-c4ccccc4)c4c(n3)-c3cc(Cl)ccc3OC4)cc2N1	·	·	·	·	7.6%	·
SMILES	Cycloheximide cs	Shiga toxin inh	LmPK inh	SARS PLpro yeast	TbPYK inhibitor	NS1 inh
S=c1[nH]nc(-c2ccc3ncccc3c2)n1-c1ccc2c(c1)OCCO2	9.1	-3.5	7.08µM*	-0.5%	3.55µM*	·
Cc1ccc(N/N=C/c2ccc(N3CCOCC3)cc2)cc1C	59.0*	135.7*	3.1%	9.2%	-3.0%	1.0%
Oc1cccc(N2Cc3ccccc3C2)c1	11.1	30.6*	-23.0%	-2.7%	-7.5%	2.1%
CCc1c(C(=O)N/N=C/c2ccc(C)o2)csc1C	17.9*	-1.0	-3.9%	-66.2%	-6.3%	-20.8%
Cc1ccccc1C=O	·	·	·	-2.6%	4.2%	·
COCCCn1c(=O)c2sccc2n2c(CCCC(=O)Nc3cccc(OC)c3)nnc12	·	·	·	·	5.2%	·
